Measured values from PubChem BioAssay AID743129 (Broad Institute, 2013).
Results with a measured potency or affinity are listed apart. The source made the active and inactive calls.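 How the source made its calls: active means cytotoxic compounds whose fitted half-maximal concentration is at most twice the highest valid tested dose; inconclusive means flat curve with 30 to 70% cell loss, or poor fit; inactive means the rest, including signal rising instead of falling.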

Test: HepG2 cell cytotoxicity, dose response, cytotoxicity control, ATP luminescence, dry powder, set 2 (AID 743129)
Settings: HepG2 viability, ATP luminescence (CellTiter-Glo), 72 h; series mostly up to 26 µM; activity change, negative = cytotoxicity: at the top concentration

| SMILES | activity change, negative = cytotoxicity |
| --- | --- |
| Cc1ccc2c(c1)[nH]c(=S)n2CCOc1ccccc1 | 29.2% (inactive) |
| S=c1[nH]c2cccc(Cl)c2n1CCOc1ccccc1 | -3.38% (inactive) |
| CCOC(=O)c1c(-c2ccc(OC)cc2)csc1NC(=O)CN(C)CC(=O)N(C)C | 6.85% (inactive) |
